The results in this text go back to PubChem BioAssay.

The source made the active and inactive calls. Unless noted, the rule behind the calls is not given here.

A short description of assay [1]: anti-His antibody binders, primary screen, artefact control for SMM control protein annotation, biochemical, small-molecule microarray, 635 nm fluorescence (AID 1128).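 Note: score merges feature fluorescence with signal-to-noise for each printed compound spot.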 The settings on record: anti-His Alexa647 antibody binding, higher = more signal.
Assay [2] has as its system Human papillomavirus type 1a E7 protein (residues 1-88). Briefly: HPV1a E7 small-molecule binders, primary screen, biochemical, small-molecule microarray, residues 1-88, 635 nm (AID 1129). Particulars: small-molecule microarray binding, fluorescence 635 nm; higher = more signal.
For assay [3], the target named is Focal adhesion kinase 1 (Homo sapiens) (UniProt Q05397). Briefly: small-molecule microarray binders of FAK, primary screen, biochemical, 635/667 nm fluorescence, BSA, DTT (AID 1130).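 Note: composite of spot emission at 667 nm and signal to noise over triplicate slides.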 Particulars: PTK2 binding, 635 nm fluorescence, higher = more signal.
Sequence of Focal adhesion kinase 1 (Homo sapiens) (Q05397 whole entry, looked up): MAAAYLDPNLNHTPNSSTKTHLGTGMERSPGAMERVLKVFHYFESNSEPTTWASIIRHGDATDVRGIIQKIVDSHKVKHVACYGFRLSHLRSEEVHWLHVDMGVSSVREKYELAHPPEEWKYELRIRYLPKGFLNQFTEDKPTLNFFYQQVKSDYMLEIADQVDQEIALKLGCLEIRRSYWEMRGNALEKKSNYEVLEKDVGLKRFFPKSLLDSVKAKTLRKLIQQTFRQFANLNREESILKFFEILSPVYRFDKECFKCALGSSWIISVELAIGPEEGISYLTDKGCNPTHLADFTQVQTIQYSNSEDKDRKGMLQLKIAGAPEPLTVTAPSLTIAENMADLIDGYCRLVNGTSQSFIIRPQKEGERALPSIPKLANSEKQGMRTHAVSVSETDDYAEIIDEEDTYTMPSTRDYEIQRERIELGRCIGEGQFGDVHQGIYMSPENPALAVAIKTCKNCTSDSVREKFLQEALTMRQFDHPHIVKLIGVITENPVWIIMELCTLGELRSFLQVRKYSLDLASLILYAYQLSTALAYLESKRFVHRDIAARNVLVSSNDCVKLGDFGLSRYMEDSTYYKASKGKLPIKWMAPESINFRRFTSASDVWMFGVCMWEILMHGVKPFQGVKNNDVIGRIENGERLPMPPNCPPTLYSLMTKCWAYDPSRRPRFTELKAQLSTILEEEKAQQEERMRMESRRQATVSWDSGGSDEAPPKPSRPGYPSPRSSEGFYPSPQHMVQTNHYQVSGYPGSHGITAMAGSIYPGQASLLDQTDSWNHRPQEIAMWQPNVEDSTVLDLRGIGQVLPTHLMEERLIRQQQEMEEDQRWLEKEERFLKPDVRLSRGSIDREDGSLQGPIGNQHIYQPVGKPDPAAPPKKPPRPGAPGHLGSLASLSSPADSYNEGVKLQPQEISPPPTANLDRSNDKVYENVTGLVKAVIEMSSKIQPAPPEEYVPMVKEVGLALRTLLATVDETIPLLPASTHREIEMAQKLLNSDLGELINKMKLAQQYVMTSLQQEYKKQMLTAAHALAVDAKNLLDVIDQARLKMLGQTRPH
Assay [4] deals with Fibrinogen (Alexa647-labelled). Put plainly: fibrinogen binders on compound microarrays, profiling panel, artefact control for SMM control-protein annotation, biochemical, small-molecule microarray, 635/667 nm fluorescence (AID 1131).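 Note: z-score merges 667 nm fluorescence with per-spot signal-to-noise over triplicate slides.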 Particulars: fibrinogen-A647 binding fluorescence, higher = more signal.
Assay [5] addresses Follistatin (Homo sapiens) (UniProt P19883). Briefly: follistatin binders on small-molecule microarrays, primary screen, biochemical, small-molecule microarray, 635/667 nm fluorescence (AID 1132). The settings on record: FST binding, 635 nm fluorescence, higher = more signal.
In assay [6] the target is Fibroblast growth factor 2 (Homo sapiens) (UniProt P09038). Put plainly: FGF2 binders on small-molecule microarrays, primary screen, biochemical, small-molecule microarray, 635/667 nm fluorescence (AID 1133). The settings on record: small-molecule microarray binding, FGF2, fluorescence 635/667; higher = more signal.
Sequence of Fibroblast growth factor 2 (Homo sapiens) (P09038 whole entry, looked up): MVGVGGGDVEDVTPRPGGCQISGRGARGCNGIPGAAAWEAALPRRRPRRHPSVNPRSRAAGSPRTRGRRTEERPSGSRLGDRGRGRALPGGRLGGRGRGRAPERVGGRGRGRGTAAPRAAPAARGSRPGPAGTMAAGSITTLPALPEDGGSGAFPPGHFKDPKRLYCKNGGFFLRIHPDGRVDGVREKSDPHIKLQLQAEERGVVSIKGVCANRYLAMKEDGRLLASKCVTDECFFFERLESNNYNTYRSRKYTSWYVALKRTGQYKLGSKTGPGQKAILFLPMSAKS
Assay [7] is described as follows: mitochondrial membrane potential change in A549 cells, profiling panel, cell-based, JC-1 fluorescence, basal, 24 h, 100 nL (AID 1138).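 Note: A549 lung adenocarcinoma cells under basal conditions with no added stimulus; test concentration not given here.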 The settings on record: higher = more signal.
In assay [8] the test system is Lefty1. Put plainly: Lefty1 binders on small-molecule microarrays, primary screen, biochemical, small-molecule microarray, 635/667 nm fluorescence (AID 1139). The settings on record: small-molecule microarray binding, fluorescence 635/667; higher = more signal.
The subject of assay [9] is wheat germ agglutinin (Triticum aestivum), Alexa647-labelled. Put plainly: wheat germ agglutinin binders on compound microarrays, profiling panel, artefact control for SMM control-protein annotation, biochemical, small-molecule microarray, 635/667 nm fluorescence (AID 1140).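 Note: score merges 667 nm feature emission with signal to noise over triplicate slides.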 Particulars: WGA-A647 binding, 635 nm fluorescence, higher = more signal.
Assay [10] deals with Luciferin 4-monooxygenase (Photinus pyralis) (UniProt P08659). Briefly: firefly luciferase enzyme inhibitors, primary screen, biochemical, luminescence, purified enzyme, 2006 set (AID 1141).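 Note: cell-free assay with purified firefly luciferase at 100 ng per well in PBS; test concentration not given here.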 The settings on record: SteadyGlo luminescence, 30 min, higher = more signal, called active from +8 up or from −8 down.
Sequence of Luciferin 4-monooxygenase (Photinus pyralis) (P08659 whole entry, looked up): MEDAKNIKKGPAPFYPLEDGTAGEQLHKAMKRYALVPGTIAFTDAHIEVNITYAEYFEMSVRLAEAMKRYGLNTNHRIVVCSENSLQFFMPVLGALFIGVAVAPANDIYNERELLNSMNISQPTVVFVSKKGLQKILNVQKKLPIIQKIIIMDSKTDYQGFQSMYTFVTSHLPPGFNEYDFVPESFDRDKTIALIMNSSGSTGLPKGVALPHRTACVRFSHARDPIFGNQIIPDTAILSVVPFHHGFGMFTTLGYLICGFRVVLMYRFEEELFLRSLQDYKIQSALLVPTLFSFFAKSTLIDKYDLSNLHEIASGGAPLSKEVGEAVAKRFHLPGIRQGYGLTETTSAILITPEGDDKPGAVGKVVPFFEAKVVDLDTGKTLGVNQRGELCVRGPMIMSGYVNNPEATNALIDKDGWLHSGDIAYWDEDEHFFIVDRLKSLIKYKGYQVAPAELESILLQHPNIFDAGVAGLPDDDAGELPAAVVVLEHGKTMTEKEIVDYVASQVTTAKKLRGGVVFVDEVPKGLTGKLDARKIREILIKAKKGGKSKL
For assay [11], the system named is Wnt5a (protein binding on small-molecule microarray). Briefly: Wnt5a binders on small-molecule microarray, primary screen, biophysical, 635/667 nm fluorescence (AID 1142).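 Note: fluorescence read at 667 nm with signal to noise per printed feature.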 Particulars: 635 nm fluorescence, higher = more signal.
A short description of assay [12]: cell viability in Huh7 cells, primary screen, cytotoxicity control for HCV replication inhibitor project, CellTiter-Glo luminescence, basal, 48 h (AID 1143).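 Note: Huh7 hepatoma cells carrying a hepatitis C replication reporter with no stimulus; test concentration not given here.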 The settings on record: Huh7 HCV replicon, higher = more signal, called active from +8 up or from −8 down.
The nature of assay [13]: P. aeruginosa biofilm formation inhibitors, primary screen, PAO1 strain, BacTiter-Glo luminescence, LB-PBS (AID 1144). The settings on record: 12 h, higher = more signal.
A short description of assay [14]: CREB reporter modulators without forskolin, primary screen, cell-based, PC12, CRE-LacZ reporter, unstimulated (AID 1145). Particulars: no forskolin, luminescence, 4.5 h, higher = more signal, called active from +8 up or from −8 down.
Assay [15] in a line: CREB reporter modulators under forskolin, primary screen, cell-based, PC12, CRE-LacZ reporter, forskolin-stimulated (AID 1146).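 Note: PC12 cells with 6xCRE LacZ reporter stimulated by forskolin 10 µM; beta-galactosidase reporter signal reflecting CREB driven transcription.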 The settings on record: luminescence, 4.5 h, higher = more signal, called active from +8 up or from −8 down.
Assay [16] concerns the target Streptavidin (Streptomyces avidinii) (UniProt P22629). Put plainly: streptavidin binders on small-molecule microarray, primary screen, artefact control for SMM compound annotation, biophysical, 635/667 nm fluorescence (AID 1147).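 Note: signal reflects streptavidin binding to arrayed compounds as a control protein.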 Particulars: streptavidin binding, higher = more signal.
Assay [17] is described as follows: small-molecule binders of probe aInhba, primary screen, biochemical, small-molecule microarray, 635/667 nm fluorescence (AID 1148).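 Note: score merges 667nm spot fluorescence with signal-to-noise for antibody binding to printed compounds.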 The settings on record: higher = more signal.
For assay [18], the target named is Torsin-1A (Homo sapiens) (UniProt O14656). Put plainly: torsin A binders from cell lysate, primary screen, small-molecule microarray, wild-type, 635/667 nm (AID 1149). The settings on record: COS7 hTOR1A-WT lysate, 635 nm fluorescence, higher = more signal.
Sequence of Torsin-1A (Homo sapiens) (O14656 whole entry, looked up): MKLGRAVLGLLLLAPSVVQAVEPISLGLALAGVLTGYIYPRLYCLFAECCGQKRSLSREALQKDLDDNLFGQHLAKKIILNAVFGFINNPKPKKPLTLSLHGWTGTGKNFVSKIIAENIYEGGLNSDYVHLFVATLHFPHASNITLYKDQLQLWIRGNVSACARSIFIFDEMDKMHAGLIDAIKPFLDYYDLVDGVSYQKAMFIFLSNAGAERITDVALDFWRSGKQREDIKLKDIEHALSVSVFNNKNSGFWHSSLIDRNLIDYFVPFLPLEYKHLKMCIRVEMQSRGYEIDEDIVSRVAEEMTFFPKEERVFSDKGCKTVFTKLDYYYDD
For assay [19] the target is unchanged. Put plainly: small-molecule binders of mutant TOR1A in lysate, primary screen, cell lysate, small-molecule microarray, COS7 lysate, 635/667 nm fluorescence (AID 1150).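 Note: score pools 667 nm emission and signal to noise measuring lysate protein binding.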 Particulars: COS7 hTOR1A mutant lysate, 635 nm fluorescence, higher = more signal.
Assay [20] concerns Sonic hedgehog protein (Shh). Briefly: small-molecule binders of Shh protein, primary screen, biochemical, small-molecule microarray, 635/667 nm fluorescence (AID 1151).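 Note: Shh protein binding to compounds spotted on small-molecule microarray slides; score combines spot fluorescence intensity with signal-to-noise across triplicate slides.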 The settings on record: small-molecule microarray binding, 635 nm fluorescence; higher = more signal.

Sequence of Follistatin (Homo sapiens) (P19883 whole entry, looked up): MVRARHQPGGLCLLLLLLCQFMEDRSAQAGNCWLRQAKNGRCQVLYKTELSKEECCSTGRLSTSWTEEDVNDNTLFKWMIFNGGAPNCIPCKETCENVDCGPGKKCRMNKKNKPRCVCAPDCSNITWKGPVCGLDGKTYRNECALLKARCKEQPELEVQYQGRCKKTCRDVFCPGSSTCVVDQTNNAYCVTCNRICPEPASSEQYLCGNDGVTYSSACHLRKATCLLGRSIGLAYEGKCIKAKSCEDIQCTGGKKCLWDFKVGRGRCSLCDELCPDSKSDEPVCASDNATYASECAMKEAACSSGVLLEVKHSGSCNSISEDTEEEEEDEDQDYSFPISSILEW
Sequence of Streptavidin (Streptomyces avidinii) (P22629 whole entry, looked up): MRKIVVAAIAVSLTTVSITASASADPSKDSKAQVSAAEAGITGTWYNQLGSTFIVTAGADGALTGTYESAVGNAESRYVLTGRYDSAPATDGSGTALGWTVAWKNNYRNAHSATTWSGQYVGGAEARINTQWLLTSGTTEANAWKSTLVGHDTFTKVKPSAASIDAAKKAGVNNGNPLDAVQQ

With `O=C1C2C=CC(C(O)C(c3ccccc3)c3ccccc3)N(Nc3ccccc3)C2C(=O)N1c1ccccc1` (stereo not given), the composite z-score is 0.59 in assay [1]; 1.28 in assay [2]; 0.175 in [3]; 1.03 in [4]; 1.29 in assay [5]; 0.472 in assay [6]. Moreover, the composite z-score in [8] turned out to be 0.707; in assay [9] it was 0.882; in [11], 0.422; in assay [16], 0.828; in [17], 0.271; in assay [18], 0.616. Further, the composite z-score in assay [19] was 0.984; in [20], 0.734. The z-score was 0.0105 in [7]; -1.05 (inactive) in assay [10]; -0.374 (inactive) in assay [12]; -1.06 (inactive) in assay [13]; 0.629 (inactive) in [14]; -0.222 (inactive) in assay [15].
On to `C=C(C(=O)CC[C@@H](OC(C)=O)c1cccc(OCCO)c1)C(C)C`, for which the composite z-score was 0.83 in assay [1]; 0.54 in assay [2]; 0.217 in [3]; -0.281 in [4]; 0.549 in assay [5]; -0.531 in assay [6]. Moreover, the composite z-score in assay [8] was 0.889; in assay [9], 0.449; in assay [11] it was -0.162; in assay [16], -0.377; in assay [17] it was 0.0053; in assay [18], 1.93. Also, the composite z-score in [19] worked out at 0.456; in [20], 2. Further, the z-score in assay [7] was -0.106; in [10], -1.08 (inactive); in assay [12] it was -0.344 (inactive); in assay [13], 0.0482 (inactive); in assay [14], 2.29 (inactive); in assay [15] it was 1.23 (inactive).
As for `COc1ccc(NC(=O)O[C@H]2[C@H](OC(=O)Nc3ccc4c(c3)OCO4)[C@H](OC(=O)Nc3ccc4c(c3)OCO4)[C@@H](OC)O[C@@H]2CO)cc1`, the composite z-score in assay [1] was 1.45; in [2], 1.25; in assay [3] it was 0.216; in [4] it was 0.362; in assay [5], 1.29; in assay [6], 0.319. For the same compound, the composite z-score in [8] is 0.293; in assay [9], 0.8; in assay [11], 0.0873; in [16], -0.0821; in [17] it was -0.0131; in assay [18] it was 0.207. Moreover, the values for the composite z-score in assay [19] and in assay [20] were 1.91 and 0.725, respectively. The z-score is 0.0258 in assay [7]; -6.52 (inactive) in [10]; -2.42 (inactive) in [12]; 0.883 (inactive) in assay [13]; 0.456 (inactive) in assay [14]; -0.92 (inactive) in [15].
With `COc1ccc(C#Cc2ccc3c(c2)[C@]2(C(=O)N3)[C@H](C(=O)Nc3nc4ccccc4s3)[C@H]3C(=O)O[C@H](c4ccccc4)[C@H](c4ccccc4)N3[C@@H]2c2ccc(OCCO)cc2)cc1`, the composite z-score was determined as 1.11 in [1]; 0.98 in assay [2]; 0.266 in assay [3]; 0.731 in assay [4]; 1.38 in assay [5]; 0.83 in assay [6]. The composite z-score in [8] amounted to 0.949; in [9], 1.29; in assay [11] it was 0.505; in assay [16], 1.57; in [17] it was 0.153; in assay [18], 0.504. The values for the composite z-score in assay [19] and in assay [20] were 0.887 and 1.06, respectively. Moreover, the z-score in assay [7] is -2.33; in [10] it was -3.53 (inactive); in assay [12], -0.974 (inactive); in assay [13] it was -0.953 (inactive); in assay [14], -1.43 (inactive); in assay [15] it was -0.545 (inactive).
Take `COC(=O)c1ccc([C@H](NC(=O)c2ccccc2)[C@]2(C)C[C@H]2C2CCCCC2)cc1`: the composite z-score was 0.494 in [1]; 1.18 in assay [2]; 0.591 in assay [3]; 0.707 in [4]; 0.412 in [5]; -0.639 in [6]. Besides, the composite z-score is -0.41 in assay [8]; 1.21 in assay [9]; 0.0477 in assay [11]; 1.08 in assay [16]; 0.166 in assay [17]; -0.435 in assay [18]. Further, the composite z-score in assay [19] is 0.266; in [20], -0.999. The z-score was 0.85 in assay [7]; 1.51 (inactive) in assay [10]; -1.78 (inactive) in assay [12]; -0.718 (inactive) in assay [13]; 0.394 (inactive) in assay [14]; 1.28 (inactive) in assay [15].
